From PubChem BioAssay AID1159580 (chemical genetic matrix, 2015)
“And” between values parts separate entries of the source, which are not always exact repeats. Equal entries are not always repeated. About 2,000 (36%) of roughly 5,500 compounds were called active. Roughly 18% stayed inconclusive and do not appear here. Rule as the data show it: active = normalized growth mostly below about 0.91 (no sharp cut-off); inconclusive = no clear call, values can overlap the other calls; inactive = mostly above about 0.92. Some of the results follow.

Test: chemical genetic growth profiling, strain panel (AID 1159580);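 also: tested at 20 µM; growth read once vehicle control cultures reached saturation at 30 °C; 1 = growth at the plate median or of vehicle wells; lower values mean less growth of the strain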
Conditions: S. cerevisiae deletion strains, growth OD

Measured: normalized growth

NC(=NCCCCCCN=C(N)N=C(N)Nc1ccc(Cl)cc1)N=C(N)Nc1ccc(Cl)cc1
active: locus YAL013W, strain DEP1, hits give low values 0.056 | locus YAL021C, strain ccr4, hits give low values 0.0662 | locus YAL026C, strain drs2, hits give low values 0.0626 | locus YAL030W, strain snc1, hits give low values 0.0546 | locus YBL061C, strain skt5, hits give low values 0.058 | locus YBR009C, strain hhf1, hits give low values 0.0582 | locus YBR021W, strain FUR4, hits give low values 0.0878 | locus YBR023C, strain chs3, hits give low values 0.0607 | locus YBR171W, strain sec66, hits give low values 0.0764 | locus YBR229C, strain ROT2, hits give low values 0.0485 | locus YBR231C, strain swc5, hits give low values 0.0617 | locus YBR279W, strain paf1, hits give low values 0.057 | locus YCL011C, strain gbp2, hits give low values 0.0584 | locus YCL016C, strain dcc1, hits give low values 0.0623 | locus YCL029C, strain bik1, hits give low values 0.0646 | locus YCL061C, strain MRC1, hits give low values 0.064 | locus YCL069W, strain vba3, hits give low values 0.0598 | locus YCR088W, strain abp1, hits give low values 0.0598 | locus YDL005C, strain med2, hits give low values 0.0712 | locus YDL035C, strain GPR1, hits give low values 0.0531 | locus YDL040C, strain nat1, hits give low values 0.0593 | locus YDL074C, strain BRE1, hits give low values 0.0847 | locus YDL101C, strain DUN1, hits give low values 0.0564 | locus YDL134C, strain PPH21, hits give low values 0.049 | locus YDL185W, strain tfp1, hits give low values 0.0606 | locus YDL192W, strain arf1, hits give low values 0.0624 | locus YDR001C, strain nth1, hits give low values 0.0588 | locus YDR069C, strain doa4, hits give low values 0.0603 | locus YDR101C, strain arx1, hits give low values 0.0584 | locus YDR137W, strain rgp1, hits give low values 0.0872 | locus YDR150W, strain NUM1, hits give low values 0.0563 | locus YDR159W, strain sac3, hits give low values 0.0896 | locus YDR162C, strain NBP2, hits give low values 0.0503 | locus YDR195W, strain ref2 0.121 | locus YDR297W, strain sur2, hits give low values 0.0547 | locus YDR318W, strain mcm21, hits give low values 0.0658 | locus YDR334W, strain swr1, hits give low values 0.0626 | locus YDR335W, strain msn5, hits give low values 0.0581 | locus YDR388W, hits give low values 0.0574 | locus YDR392W, strain spt3, hits give low values 0.0798 | locus YDR502C, strain sam2, hits give low values 0.0629 | locus YEL003W, strain gim4, hits give low values 0.0531 | locus YEL037C, strain rad23, hits give low values 0.0554 | locus YEL061C, strain CIN8 (second series), hits give low values 0.0594 | locus YEL061C, strain CIN8, hits give low values 0.0488 | locus YER015W, strain faa2, hits give low values 0.0825 | locus YER016W, strain bim1, hits give low values 0.058 | locus YER110C, hits give low values 0.0744 | locus YER111C, strain swi4, hits give low values 0.0705 | locus YER155C, strain BEM2 (second series), hits give low values 0.087 | locus YER155C, strain BEM2, hits give low values 0.0622 | locus YER167W, strain BCK2, hits give low values 0.0527 | locus YFR010W, strain ubp6, hits give low values 0.0674 | locus YGL078C, strain dbp3, hits give low values 0.65 | locus YGL086W, strain mad1, hits give low values 0.0564 | locus YGL167C, strain pmr1, hits give low values 0.0727 | locus YGL173C, strain kem1, hits give low values 0.0668 | locus YGL227W, strain vid30, hits give low values 0.0612 | locus YGL240W, strain doc1, hits give low values 0.0747 | locus YGL248W, strain PDE1, hits give low values 0.0464 | locus YGL253W, strain hxk2, hits give low values 0.0538 | locus YGR078C, strain PAC10, hits give low values 0.0508 | locus YGR135W, strain pre9, hits give low values 0.0694 | locus YGR229C, strain SMI1, hits give low values 0.0582 | locus YGR252W, strain gcn5, hits give low values 0.146 | locus YHR013C, strain ard1, hits give low values 0.103 | locus YHR027C, strain rpn1, hits give low values 0.058 | locus YHR030C, strain SLT2, hits give low values 0.051 and 0.102 | locus YHR079C, strain IRE1 (second series), hits give low values 0.0602 | locus YHR079C, strain IRE1, hits give low values 0.112 | locus YHR094C, strain hxt1, hits give low values 0.0587 | locus YHR129C, strain ARP1, hits give low values 0.0541 | locus YHR142W, strain chs7, hits give low values 0.0756 | locus YHR200W, strain rpn10, hits give low values 0.0614 | locus YIL066C, strain RNR3, hits give low values 0.0507 | locus YIL073C, strain SPO22, hits give low values 0.128 | locus YIL125W, strain kgd1, hits give low values 0.898 | locus YIR030C, strain dcg1, hits give low values 0.0593 | locus YJL092W, strain hpr5, hits give low values 0.0573 | locus YJL095W, strain BCK1 (second series), hits give low values 0.0565 | locus YJL095W, strain BCK1, hits give low values 0.0587 and 0.0988 | locus YJL115W, strain asf1, hits give low values 0.0702 | locus YJL129C, strain trk1, hits give low values 0.0784 | locus YJL134W, strain LCB3, hits give low values 0.0499 | locus YJL154C, strain vps35, hits give low values 0.0596 | locus YJL164C, strain tpk1, hits give low values 0.0644 | locus YJL166W, strain qcr8, hits give low values 0.0585 | locus YJL168C, strain set2, hits give low values 0.059 | locus YJL187C, strain SWE1 (second series), hits give low values 0.0495 | locus YJR043C, strain POL32, hits give low values 0.0601 | locus YJR066W, strain TOR1, hits give low values 0.00766
